High-throughput results: PubChem, National Center for Advancing Translational Sciences (NCATS)
Compounds with a hit are over-represented: about 11% of the library has one in this group of screens.
IMPase Li cell: cell-permeable IMPase inhibitors with lithium potentiation; CHO-M1 cells, IP1 TR-FRET (IP-One), carbachol + lithium; Potency, µM (titrated, usually from 59.4 µM), for the others: at the top dose activity, negative = IMPase inhibition, actives largely listed as inhibitors; actives 0.35% (n = 210,000); active = well fitted curve in the direction sought with a large enough effect; inconclusive = small, poorly fitted or top-dose-only effect, or another doubt; inactive = no such curve, though single readings can be large; an effect the other way counts as inactive or inconclusive;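 note: IP1 builds up when IMPase is blocked and the TR-FRET signal falls; potency is the fitted concentration of half-maximal effect; plate controls were basal vehicle for no effect and high inhibitor control for full effect; nearly all actives have a fitted effect of over 50% in size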
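CHO cells stably expressing M1 receptor (2000/well) were cultured 16–30 h, then exposed to compounds with a small lithium addition for 30 min at 37C. IP1 was measured by TR-FRET competition; AC50 from Hill fits.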
ALDH1A1 inh: blocks purified human ALDH1A1 activity; AID 1030; P00352; actives 7.3% (n = 220,000); Purified ALDH1A1, NADH fluorescence, propionaldehyde substrate; Potency, µM (doses to about 75.3 µM), inactives show at the top dose activity, negative = inhibition, actives largely listed as inhibitors;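 note: potency is the fitted concentration of half-maximal effect; plate controls were no enzyme wells and a reference inhibitor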
Target sequence (P00352 whole entry, looked up): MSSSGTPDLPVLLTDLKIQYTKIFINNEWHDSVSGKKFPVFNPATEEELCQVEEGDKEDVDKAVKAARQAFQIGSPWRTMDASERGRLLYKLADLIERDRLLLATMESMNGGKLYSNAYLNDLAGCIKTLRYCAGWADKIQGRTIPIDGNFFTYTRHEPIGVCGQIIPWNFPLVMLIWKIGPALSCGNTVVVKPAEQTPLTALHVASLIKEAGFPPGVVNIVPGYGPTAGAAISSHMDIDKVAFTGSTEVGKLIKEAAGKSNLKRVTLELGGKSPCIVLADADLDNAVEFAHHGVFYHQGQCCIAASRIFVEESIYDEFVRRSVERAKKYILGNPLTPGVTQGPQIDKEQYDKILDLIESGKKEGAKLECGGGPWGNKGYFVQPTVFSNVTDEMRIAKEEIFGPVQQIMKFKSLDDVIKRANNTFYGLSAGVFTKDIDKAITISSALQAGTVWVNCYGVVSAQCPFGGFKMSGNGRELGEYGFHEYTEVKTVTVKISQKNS
HPGD block: blocks human HPGD enzyme activity; actives 4.3% (n = 150,000); purified HPGD, NADH fluorescence kinetic, PGE2 substrate; P15428; AID 894; Potency, µM, inactives show at the highest dose activity change, negative = inhibition, most hits filed as inhibitors; note: potency is the fitted concentration of half-maximal effect
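20 nM HPGD preincubated 15 min at room temperature with compound in 50 mM Tris-HCl pH 8, 0.01% Tween 20. Started with 1 mM NAD+ and 30 uM prostaglandin E2; NADH fluorescence (360/450 nm) read 5 times over 30-s intervals, last minus first.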
PNC assembly inh: inhibitors of perinucleolar compartment assembly. activity change (PNC), negative = inhibition, % at 10 µM. AID 2417. actives 3.1% (n = 140,000). PC3M PTB-GFP, PNC prevalence imaging, 16 h; stronger effect = lower value;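 active = readout at or below -70, meaning at least 70% loss of cells showing the perinucleolar compartment, a nuclear body marking cancer cells; inconclusive = readout between -30 and a set limit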;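 note: plate controls were DMSO wells for no effect and camptothecin positive control wells for full effect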
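Compounds are pinned in duplicate onto adhered PC3M cells stably expressing GFP-tagged PTB and incubated 16 h at 37 C. Cells are then fixed, nuclei stained with Hoechst, and PNC-positive cells counted.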
NPSR antag: blocks cAMP signaling of the human neuropeptide S receptor | CHO-NPSR cells, cAMP TR-FRET, antagonist mode | Potency, µM (titrated, usually from 38.3 µM), for the others: top-dose activity change, negative = inhibition, usual class: inhibitors | actives 1% (n = 220,000); active = well fitted curve in the direction sought with a large enough effect; inconclusive = small, poorly fitted or top-dose-only effect, or another doubt; inactive = no such curve, though single readings can be large; an effect the other way counts as inactive or inconclusive; note: potency is the fitted concentration of half-maximal effect; nearly all actives have a fitted effect of over 50% in size
IMPase cell inh: cell-permeable inhibitors of inositol monophosphatase (IMPase); 120,000 tested, under 10 active; CHO-M1 cells, IP1 accumulation, HTRF TR-FRET ratio; AID 901; inhibition (IP1 accumulation), % at 46.1 µM; P97697; active = well fitted curve in the direction sought with a large enough effect in the signal ratio, not every such curve was filed as active; inconclusive = small, poorly fitted or top-dose-only effect, or a change in a side signal; inactive = no such curve, though single readings can be large or run the other way; the % refers to the signal ratio;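 note: cells stimulated with carbachol in lithium chloride buffer; plate controls were DMSO basal wells for no effect and reference inhibitor wells for full effect; higher means more IMPase inhibition seen as more IP1 and lower FRET ratio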
Target sequence (P97697 whole entry, looked up): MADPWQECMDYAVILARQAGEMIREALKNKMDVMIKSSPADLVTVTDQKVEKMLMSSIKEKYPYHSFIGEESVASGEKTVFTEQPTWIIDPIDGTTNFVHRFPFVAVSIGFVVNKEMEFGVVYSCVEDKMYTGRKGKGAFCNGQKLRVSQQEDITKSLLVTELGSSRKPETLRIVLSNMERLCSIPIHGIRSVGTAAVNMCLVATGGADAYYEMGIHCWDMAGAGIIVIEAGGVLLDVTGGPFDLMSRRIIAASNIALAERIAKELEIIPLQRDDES
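CHO-M1, 2000 cells/well, cultured 16–30 h; cpd up to 46 uM; carbachol (50 uM solution, stimulation buffer w/ 50 mM LiCl, pH 7.4), 30 min 37C; IP-One TR-FRET, 10 min RT; Ex 320/Em 665, 620; Hill-fit AC50.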
An asterisk follows results filed as active; u = inconclusive; x = no result given; [ ] = another dose, or the depositor's remark. Unless noted, calls come from the whole dose curve; as a rule, active = well fitted inhibition curve with a large enough effect (not every such curve was filed as active); inconclusive = small, poorly fitted or top-dose-only effect, or another doubt; inactive = no such curve, though single readings can be large or run the other way. Unless noted, % is set by controls: 0 for no effect and ±100 for the full control effect.

SMILES	IMPase Li cell	ALDH1A1 inh	HPGD block	PNC assembly inh	NPSR antag	IMPase cell inh
COc1ccc(CCNC(=O)C2CCN(Cc3nc(-c4cccc(Cl)c4)oc3C)CC2)cc1OC	30%[38.3 µM]	-4%	-6%	-83*	5%[46.1 µM]	-3
CCOC(=O)c1ccc(NC(=O)c2nc[nH]c2C(=O)N(CC)CC)cc1	x	x	x	x	-2%	x
COc1cc(NC(=O)C(=O)N2CCN(C)CC2)c(OC)cc1Cl	x	x	x	x	32%	x
N#C/C(=C1\CCCN1)c1ccc2ccccc2n1	4%[38.3 µM]	8%	-13%	23	0%[46.1 µM]	7
CC(NC(=O)/C=C/c1ccco1)c1nc2ccccc2n1Cc1cccc(Cl)c1 (centres undefined)	5%	14µM*	2%	6	-32%	x
CCc1ccc(S(=O)(=O)Nc2ccc(O)c3c(=O)cc(-c4ccccc4Cl)oc23)cc1	x	x	x	x	-59%	x
Cc1nc(C)c(C(=O)Nc2ccc(Oc3ccccc3)cc2)o1	23%[38.3 µM]	32µM*	-18%	u	-6%[46.1 µM]	6
CN(C)CCNc1ncnc2c1sc1nc(N3CCOCC3)c3c(c12)CC(C)(C)SC3	-7%[38.3 µM]	-2%	-20%	-12	-4%[46.1 µM]	6
COc1cccc(CNn2cnnc2)c1O	5%	13µM*	x	x	-9%	x
O=C(NCC(=O)N(c1ccccc1)C(C(=O)NC1CCCCC1)c1ccncc1)c1ccco1 (centres undefined)	7%[38.3 µM]	6%	-5%	22	-6%[46.1 µM]	-2
N#Cc1c(NC(=S)NC(=O)c2ccccc2)sc2c1CCCC2	-4%	3.2µM*	25µM*	u	7%	x
C=CCNC(=O)/C(=C\C=C\c1ccccc1)NC(=O)c1ccc(OCCCC)cc1	17%[38.3 µM]	4%	-19%	-105*	-19%[46.1 µM]	8
COc1ccc(CCNC(=O)CN2CCN(c3cccc(C(F)(F)F)c3)CC2)cc1	26%[38.3 µM]	3%	-9%	30	-13%[46.1 µM]	8
c1cc2c(cc1C1=NNC(=NC3CC3)SC1)OCCO2	13%	10µM*	x	x	-27%	x
O=C(CSc1nc2sc3c(c2c(=O)n1-c1ccccc1)CCCC3)NCc1ccco1	3%	u	-22%	53	-12%	1
Cc1ccn2cc(CCNC(=O)CC(C)(C)C)nc2c1	2%	u	u	-100*	3%[46.1 µM]	2
COc1ccccc1N(O)C1CC(=O)N(c2ccc(F)cc2)C1=O (centres undefined)	-8%	1.3µM*	22µM*	32	-6%[46.1 µM]	-1
Nc1cc(S(N)(=O)=O)ccc1SSc1ccc(S(N)(=O)=O)cc1N	36%	2µM*	5µM*	x	x	x
Cc1ccc(S(=O)(=O)NCCSCc2ccco2)cc1	4%	20µM*	x	x	5%	x
CCc1c(C)sc(NC(=O)CC#N)c1C#N	-7%[38.3 µM]	3.5µM*	u	9	-3%[46.1 µM]	12
CCOC(=O)c1c(NC(=O)Cn2cnc3sc(C)c(-c4ccccc4)c3c2=O)sc(C)c1C	3%	u	u	7	-17%	x
CCCCNC(=O)Cc1coc2ccc3ccccc3c12	-5%[38.3 µM]	-1%	14µM*	33	-15%[46.1 µM]	-16
Cc1ccc(S(=O)(=O)N(C)C)cc1NC(=S)NC12CC3CC(CC(C3)C1)C2	x	u	x	-21	-10%[46.1 µM]	-9
COc1ccccc1N1CCN(/N=C/c2cccc(OC)c2OC)CC1	10%	1%	x	x	-3%	x
Cc1ccc(COn2c(-c3ccc(Cl)cc3Cl)nc3ncccc32)cc1	17%[38.3 µM]	18µM*	7%	4	u	8
SMILES	IMPase Li cell	ALDH1A1 inh	HPGD block	PNC assembly inh	NPSR antag	IMPase cell inh
Cc1cc(C(=O)NCc2cccs2)c(C)o1	13%[38.3 µM]	-10%	16µM*	15	8%[46.1 µM]	4
CN(C)C(=S)Nc1ccc(N2CCOCC2)cc1	x	1%	x	x	-9%	x
Cc1ccc(NC(=O)Cc2noc3ccccc23)nc1	-3%	6%	1%	-26	-1%	x
CCOC(=O)c1c(NC(=O)CSc2nnc(-c3ccc(C)cc3)o2)sc(C(C)=O)c1C	17%[38.3 µM]	2%	-10%	-23	u	-12
COCCN1C(=O)C(=O)/C(=C(/O)c2cccc(OC)c2)C1c1ccco1 (centres undefined)	-6%[38.3 µM]	1%	-9%	9	-4%[46.1 µM]	-12
CCOc1ccc(S(=O)(=O)Nc2ccc3c(c2)OCO3)c2cccnc12	x	-4%	x	-16	7%[46.1 µM]	-2
CCCN1C(=O)/C(=C/c2cc(C)n(C)c2C)SC1=Nc1ccc(OC)cc1	24%[38.3 µM]	2µM*	-17%	11	-27%[46.1 µM]	8
O=c1[nH]c2cc3c(cc2cc1CN(Cc1ccc2c(c1)OCO2)Cc1nnnn1CC1CCCO1)OCO3 (centres undefined)	-1%[38.3 µM]	u	u	20	-22%[46.1 µM]	-7
NC(=S)NNC(=O)c1cccc(Br)c1	-2%	-3%	x	x	3%	x
O=C(NCc1ccco1)c1c(F)cccc1Cl	4%	-9%	14µM*	-19	9%	x
COc1cccc(OC)c1C(=O)Nc1cc(C)on1	-20%[38.3 µM]	-5%	0%	u	14%[46.1 µM]	-1
CC(=C1C2C=CC1C1C(=O)NC(=O)C21)c1ccccc1 (centres undefined)	7%[38.3 µM]	u	-3%	0	-10%[46.1 µM]	-1
S=c1[nH]nc(COc2ccccc2)n1/N=C/c1ccncc1	6%	-10%	x	x	-30%	x
N#CC1(NC(=O)CN2CCN(S(=O)(=O)c3ccccc3F)CC2)CCCC1	x	x	x	x	17%	x
CCSc1nc2ccccc2[nH]1	44%[38.3 µM]	0%	-13%	u	-10%[46.1 µM]	6
O=C(C1CCC1)N1CCC(O)(c2cccc(F)c2)CC1	-2%	1%	x	x	13%	x
O=C(CSCC(=O)Nc1nc(-c2ccc3c(c2)OCO3)cs1)Nc1nccs1	20%	22µM*	x	x	-14%	x
CCc1nc(SCc2ccc(Cl)cc2)n[nH]1	6%	4%	x	x	7%	x
CCCCn1nnnc1SCC(=O)Nc1ccc2c(c1)OCCO2	-1%[38.3 µM]	4.5µM*	-8%	33	8%[7.67 µM]	4
COc1ccc(/C=N/n2cc(-c3ccc(OC)cc3)nc2N)cc1	16%[38.3 µM]	u	-24%	-129*	-12%[46.1 µM]	-8
CNC(=O)c1cc2cc(OC)ccc2oc1=N	-5%[38.3 µM]	u	u	18	2%[46.1 µM]	-9
CCC(=O)OC1(C)C(=O)C=C2C=C(c3ccsc3)OC=C2C1=O (centres undefined)	3%	u	-4%	x	1%	x
COc1ccccc1CN1C[C@@H]2C[C@@H](c3cccc(C)n3)N3CCC[C@@]23C1=O	16%	4%	x	x	-13%	x
O=C(CSc1nccc(=O)[nH]1)N1c2ccccc2CCc2ccccc21	-14%[38.3 µM]	-7%	-11%	-4	-29%[46.1 µM]	-5
